Assay outcomes deposited in PubChem BioAssay by several laboratories.
This is a sample that favours compounds with a hit; in the whole collection about 4.1% have one here.
PolyA inh: blocks polyadenylation in yeast reporter cells. activity score, % at 12 µM. S. cerevisiae SKY197-pL101 polyadenylation reporter, beta-gal luminescence; efflux-impaired pdr1/pdr3 knockout yeast; score 100 = 6 SD above DMSO. 0.02% of 300,000 active;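 active = lowest replicate activity score at least 50, where 100 means six control SD above control mean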;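 also: yeast exposed to compound for 9 h at 30 °C; higher score means more reporter readthrough which indicates perturbed polyadenylation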
PfM18AAP inh: blocks P. falciparum M18 aspartyl aminopeptidase | recombinant PfM18AAP, H-Glu-NHMec fluorogenic cleavage | inhibition, % at 7.35 µM | 1.2% of 290,000 active;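 active = inhibition above the campaign mean inhibition over all tested compounds plus 3 SD, cut at about 28% in these data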
IDE cell activ: boosts human insulin-degrading enzyme activity in HEK cells. FAbeta-B cleavage, fluorescence polarization; 0% vehicle, 100% cell-free pure enzyme wells. 0.073% of 340,000 active. activation, % at 5.96 µM. P14735;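 active = activation above the mean of all tested compounds plus 3 SD, set per screening campaign, cut at about 17% in these data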
Target sequence (P14735 whole entry, looked up): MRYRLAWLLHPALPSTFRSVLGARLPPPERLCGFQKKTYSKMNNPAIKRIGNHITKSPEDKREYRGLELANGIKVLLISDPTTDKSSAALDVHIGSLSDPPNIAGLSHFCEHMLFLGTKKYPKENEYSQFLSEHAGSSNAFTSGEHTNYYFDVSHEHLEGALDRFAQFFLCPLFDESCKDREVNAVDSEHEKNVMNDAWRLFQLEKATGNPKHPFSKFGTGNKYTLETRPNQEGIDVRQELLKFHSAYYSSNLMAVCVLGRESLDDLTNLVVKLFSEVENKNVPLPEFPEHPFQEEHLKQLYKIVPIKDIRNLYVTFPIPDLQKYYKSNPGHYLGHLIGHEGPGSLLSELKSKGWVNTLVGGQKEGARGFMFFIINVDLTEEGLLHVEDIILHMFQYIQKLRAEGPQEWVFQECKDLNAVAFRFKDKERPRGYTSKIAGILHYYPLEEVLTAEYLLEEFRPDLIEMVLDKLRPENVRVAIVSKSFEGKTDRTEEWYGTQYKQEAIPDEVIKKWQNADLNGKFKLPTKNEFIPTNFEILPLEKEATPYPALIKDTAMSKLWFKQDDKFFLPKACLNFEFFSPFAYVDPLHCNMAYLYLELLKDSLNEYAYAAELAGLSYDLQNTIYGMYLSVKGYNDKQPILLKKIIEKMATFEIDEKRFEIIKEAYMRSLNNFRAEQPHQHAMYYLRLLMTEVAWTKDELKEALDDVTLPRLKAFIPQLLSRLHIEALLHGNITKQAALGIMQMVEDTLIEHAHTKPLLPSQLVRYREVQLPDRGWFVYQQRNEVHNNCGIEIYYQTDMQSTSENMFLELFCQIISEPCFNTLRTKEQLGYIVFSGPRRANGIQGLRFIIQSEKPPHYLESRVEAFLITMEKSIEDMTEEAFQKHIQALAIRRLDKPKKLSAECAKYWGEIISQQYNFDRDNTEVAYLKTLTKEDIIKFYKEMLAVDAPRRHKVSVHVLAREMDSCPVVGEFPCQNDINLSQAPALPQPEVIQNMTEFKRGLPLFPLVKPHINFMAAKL
ALR inh: inhibitors of human sulfhydryl oxidase ALR. P55789. AID 485317. 3.8% of 290,000 active. purified ALR, DTT oxidation, H2O2 HRP-luminol luminescence. inhibition, % (test concentration not listed);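 active = mean replicate inhibition above about 79%, with every replicate also reaching it, limit read from the data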
CaV13 FRET inh: Primary screen for inhibitors of IQ motif and Ca2+-dependent inactivation inhibitor domain binding in CACNA1D, Förster resonance energy transfer in living cells, …. HEK cells, CFP/YFP FRET ICDI-IQ, plate reader, 10 min; percent FRET-ratio fall versus neutral wells. inhibition, % at 12.3 µM. 0.098% of 340,000 active;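 active = mean replicate inhibition of at least 30% and at least 1% of replicates passing that level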
IDE inh: inhibitors of human insulin-degrading enzyme in cells. inhibition, % at 5.59 µM. P14735. HEK cells, FAbetaB cleavage, fluorescence polarization. 0.41% of 320,000 active;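 active = percent inhibition above the average of all tested compounds plus 3 SD, set per screening campaign, cut at about 16% in these data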;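 also: IDE supplied by intact live HEK cells; FP after avidin binding of uncleaved biotin substrate so inhibition keeps polarization high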
Each line names hits and unclear results; the compound was inactive in the other large screens.

CCN(CC)S(=O)(=O)c1cccc(-c2cn3cc(C)ccc3n2)c1	none
COc1cccc(N2CCN(C(=O)c3ccc(CS(=O)c4ccc(C)cc4)o3)CC2)c1 (stereo unspecified)	none
CCCCNC(=O)c1onc(CSc2ccccn2)c1C(=O)NCCCC	none (no result: PfM18AAP inh)
O=[N+]([O-])c1cc([N+](=O)[O-])c(Oc2cc(F)cc(F)c2)cc1NN1CCCCC1	none (no result: PolyA inh, PfM18AAP inh)
Cc1cccc(NC(=S)NNC(=O)c2ccccc2Br)c1	ALR inh inconclusive
Fc1ccc(NCc2n[nH]c(=S)n2Cc2ccccc2)cc1	none
C=CCn1c(N)c(C(=O)NCC2CCCO2)c2nc3ccccc3nc21 (stereo unspecified)	none (no result: CaV13 FRET inh)
O=C(CNS(=O)(=O)c1ccc(Br)s1)N1CCN(c2ccc(F)cc2)CC1	none
Cc1ccc(Cl)cc1NC(=O)CSC(N)=O	ALR inh 98
Cc1cc(C(=O)NP(=O)(N2CCOCC2)N2CCOCC2)c(C)n1-c1ccc(N(C)C)cc1	ALR inh 93
CCCN1C=CC(=C/C=C(\C#N)C(=O)OCC)C=C1	ALR inh 99, IDE inh 101 (no result: IDE cell activ, CaV13 FRET inh)
CC(=O)NC(Cc1c[nH]c2ccccc12)C(=O)OCC(=O)Nc1ccc2c(c1)OCO2 (stereo unspecified)	ALR inh 89
CCCCCc1c2c(cc(O)c1C(=O)O)OC(=O)c1c(cc(OC)cc1C(=O)CCCC)O2	ALR inh 98 (no result: CaV13 FRET inh)
CCN(CC)c1ccc(C2CC(=O)NC3=C2C(=O)CC(C)(C)C3)cc1 (stereo unspecified)	ALR inh 95
Cc1cc(C(=O)C(=O)NC(C)C)c(C)n1-c1ccc([N+](=O)[O-])cc1	none
CCCc1[nH]nc2c1C(c1ccccc1OC)C(C#N)=C(N)O2 (stereo unspecified)	none
O=C(NCCC1=CCCCC1)c1c(O)nc2ccccn2c1=O	PolyA inh 69.1
COc1ccc(C(=O)N/N=C\c2coc3ccc(Cl)cc3c2=O)cc1	none
CN1c2ccc(Cl)cc2C(=O)NC1C1CC=CCC1 (stereo unspecified)	CaV13 FRET inh 43.7
CCOC(=O)c1cc2c(=O)n3ccccc3nc2n(CCCOC)c1=NC(=O)c1ccncc1	CaV13 FRET inh 153
O=C(c1c(O)c2ccccc2oc1=O)C1CCCCC1	none
CCN(CCCNC(=O)c1c(C)cc(=O)oc1C)c1cccc(C)c1	ALR inh 100
O=C(Nc1ccccc1O)c1cc(S(=O)(=O)N2CCOCC2)c(Cl)cc1Cl	ALR inh 90.4
CCOC(=O)c1c(CSc2ccc(C)cc2)oc2ccc(O)cc12	none
CCOC(=O)C(Cc1ccc(O)cc1)NC(=O)CNC(=O)C(CC(C)C)NC(=O)OC(C)(C)C (stereo unspecified)	none
CCOC(=O)C1CCN(C2=NC(=O)/C(=C/c3ccc(O)cc3)S2)CC1	ALR inh 98
COc1cc(C(=O)C(=O)c2ccc(O)c(OC)c2)ccc1O	ALR inh 99.5
COC(=O)c1ccsc1NS(=O)(=O)c1ccccc1	ALR inh 80
Cc1ccc(NC(=O)COC(=O)CN2C(=O)NC3(CCCC3)C2=O)cc1F	none (no result: PolyA inh, PfM18AAP inh)
CC(C)n1c(SCC(=O)NCc2ccco2)nnc1C1CC1	PfM18AAP inh 28.1
Cc1ncc(CO)c(/C=N/NC(=O)c2ccc(Br)cc2)c1O	none (no result: IDE cell activ, CaV13 FRET inh)
Cc1ccccc1C(=O)NC1CCN(C(=O)NC2CCCCC2)CC1	none
COc1ccc(C)cc1NCc1ccc([N+](=O)[O-])cc1	ALR inh 99
COc1ccc(-n2nc(C(=O)NCC(=O)NCc3ccc(F)cc3)c3ccccc3c2=O)c(OC)c1	none (no result: PolyA inh, ALR inh, CaV13 FRET inh, IDE inh)
CC1=C/C(=N\Nc2ccccc2[N+](=O)[O-])CC(C)(C)C1	ALR inh 98
N#CCC(=O)Nc1ccc(C(=O)NCC2(N3CCOCC3)CCCCC2)cc1	ALR inh 99 (no result: PolyA inh, PfM18AAP inh)
CC(C(=O)Nc1ccc(N(C)C)cc1)N1C(=O)c2ccccc2S1(=O)=O (stereo unspecified)	ALR inh 99 (no result: PfM18AAP inh)
COc1ccc(N2CCN(CCNC(=O)CCC(=O)NNc3nc4ccccc4c4nc(C)nn34)CC2)cc1	ALR inh 96 (no result: CaV13 FRET inh)
Cc1ccc(C(=O)OCC(=O)NC2CCCCC2)s1	none (no result: ALR inh)
O=C(NCc1ccc(F)cc1)C1(c2cccs2)CCOCC1	none
O=C(NC(Cc1ccccc1)c1nc2ccccc2[nH]1)C1CC(=O)N(c2ccc3c(c2)OCCO3)C1 (stereo unspecified)	none (no result: ALR inh, CaV13 FRET inh)
COc1ccccc1N1CCN(/N=C/c2cccc(OC)c2O)CC1	ALR inh 93
CSc1ccc(S(=O)(=O)Nc2ccc(S(=O)(=O)Nc3ccc(C)cc3)cc2)cc1	none
CC[n+]1c(/C=C/c2ccc(N(C)C)cc2)ccc2ccccc21	ALR inh 98.4 (no result: CaV13 FRET inh)
O=C(O)c1cc(N=Nc2c(O)ccc3ccccc23)cc(C(=O)O)c1	none (no result: PolyA inh, ALR inh, IDE inh)
CC(C)c1ccc(NC(=O)CSc2nc(=O)n(CCCN3CCOCC3)c3c2CCCC3)cc1	ALR inh 99 (no result: PfM18AAP inh)
O=C(NC(=S)Nc1cccc2c(O)cccc12)c1ccco1	ALR inh 99.4 (no result: CaV13 FRET inh)
Cc1nnc(NC(=O)CSc2nnc(-c3ccco3)n2C(C)C)s1	none
CN(C)CCn1c2c(c(SCC(=O)Nc3ccccc3)nc1=O)CCCC2	none (no result: PfM18AAP inh)
O=C(c1ccc(F)cc1)C(CN1CCOCC1)c1ccccc1 (stereo unspecified)	none
CC(C)(C)c1ccc(NC(=S)NCCc2ccccn2)cc1	ALR inh 98
CN(Cc1ccccc1)CC(O)CN(C)Cc1ccccc1	none (no result: PolyA inh, PfM18AAP inh, ALR inh, IDE inh)
Cc1ccc(S(=O)(=O)N(C)c2ccc(OCC(=O)Nc3nc4c(ccc5ccccc54)s3)cc2)cc1	ALR inh 84
COc1ccc(N(C)C(=S)Nc2ccc3nc(C)c(C)nc3c2)cc1	ALR inh 98
CCN1C(=O)/C(=C2/C=Cc3cc(C)ccc3N2CC)N(C)C1=S	none
CC(=O)Nc1ccc(N(C(=O)Cn2nnc3ccccc32)C(C(=O)NC2CCCC2)c2ccc(O)c(O)c2)cc1 (stereo unspecified)	PfM18AAP inh 64.6, ALR inh 92.5
Cc1cccc(C)c1NC(=O)C1(C)CSCC(=O)N1Cc1cccc(C(F)(F)F)c1 (stereo unspecified)	none (no result: PolyA inh, PfM18AAP inh, IDE cell activ, ALR inh, IDE inh)
CC(=O)Nc1ccc(NCN2C(=O)C3C4CCC(C4)C3C2=O)cc1 (stereo unspecified)	ALR inh 85
COc1cc(Cl)c(C)cc1NC(=O)CNC(=O)Cn1cnc2ccccc2c1=O	none
COc1ccc(-n2c(=O)c3ccccc3n(CC(=O)OCc3ccccc3)c2=O)cc1OC	none
CCCOc1ccc(-c2nc(=S)[nH][nH]2)cc1	ALR inh 99
COc1ccc(C)cc1NC(=O)C1CCN(C(=O)c2ccco2)CC1	none
COc1ccc(NC2CCCN(C(=O)CCN3CCCC3=O)C2)cc1OC (stereo unspecified)	ALR inh 99
Cc1c(N=C2SCC(=O)N2/N=C/c2ccccc2Cl)c(=O)n(-c2ccccc2)n1C	none
COCCn1c(SCCN2CCOCC2)nc2c1c(=O)[nH]c(=O)n2C	PfM18AAP inh 29.5 (no result: ALR inh)
COc1cc(OC)cc(C(=O)N[C@H](C(=O)NCc2cccs2)C(C)C)c1	none
O=c1/c(=C\c2cccn2-c2ccccc2)sc2nc3ccccc3n12	none (no result: PolyA inh, ALR inh, IDE inh)
CCC(C)NC(=O)Cn1c(-c2ccccc2)cc(C(C)=O)c1C (stereo unspecified)	none
